Assay results: PubChem BioAssay (NCI)
The panel holds about 83,000 compounds, 20% with a hit somewhere; the sample as a whole holds those more often.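 Testing used 96-well plates and a 48-hour single-concentration exposure. Example: -40 means 40% of the starting cells died.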 Unmarked numbers belong to inactive results. The source made the active and inactive calls. Rule for the calls: active = growth percent below 10; inactive = the rest.

Columns and labels:
Test in all cases: NCI-60 one-dose screen, 48 h (100 = growth as untreated, 0 = no growth, -100 = all killed)
Conditions in all cases: 10 µM unless noted
HCT-15 colon = system: HCT-15 colon
HT29 colon = system: HT29 colon
SNB-75 CNS = system: SNB-75 CNS
SNB-19 CNS = system: SNB-19 CNS
U251 CNS = system: U251 CNS
PC-3 prostate = system: PC-3 prostate
SK-MEL-5 melanoma = system: SK-MEL-5 melanoma
UACC-62 melanoma = system: UACC-62 melanoma
LOX IMVI melanoma = system: LOX IMVI melanoma
SK-MEL-28 melanoma = system: SK-MEL-28 melanoma
SK-MEL-2 melanoma = system: SK-MEL-2 melanoma
EKVX NSCLC = system: EKVX NSCLC
SN12C renal = system: SN12C renal
UO-31 renal = system: UO-31 renal
TK-10 renal = system: TK-10 renal
ACHN renal = system: ACHN renal
CAKI-1 renal = system: CAKI-1 renal
CCRF-CEM leukemia = system: CCRF-CEM leukemia
MOLT-4 leukemia = system: MOLT-4 leukemia

Row | SMILES | growth (HCT-15 colon) | growth (HT29 colon) | growth (SNB-75 CNS) | growth (SNB-19 CNS) | growth (U251 CNS) | growth (PC-3 prostate) | growth (SK-MEL-5 melanoma) | growth (UACC-62 melanoma) | growth (LOX IMVI melanoma) | growth (SK-MEL-28 melanoma) | growth (SK-MEL-2 melanoma) | growth (EKVX NSCLC) | growth (SN12C renal) | growth (UO-31 renal) | growth (TK-10 renal) | growth (ACHN renal) | growth (CAKI-1 renal) | growth (CCRF-CEM leukemia) | growth (MOLT-4 leukemia)
1 | Cc1ccc(NC(C(=O)c2ccccc2)c2ccccc2)cc1 (centres undefined) | 86.4% | 46.9% | 66.3% | 47.9% | 29.7% | 37.6% | 22.1% | 39.1% | 50.5% | 52.8% | 36.1% | 20.5% | 50.1% | 78.9% | 74.6% | 85% | 66.7% | 65.2% | 74.6%
2 | CC(=O)c1cc2c(N)c(C(=O)Nc3cccc4ccncc34)sc2nc1C | 87.1% | 104% | 97.7% | 95.4% | 101% | 80.7% | 64.7% | 69.9% | 102% | 91.1% | 78% | 91.5% | 99.9% | 88.2% | 99% | 102% | 93.1% | 101% | 88.7%
3 | O=C(N/N=C/c1cc2ccccc2n2nnnc12)Nc1ccccc1 | 98.3% | 97.2% | 103% | 97.1% | 104% | 101% | 101% | 100% | 108% | 113% | 105% | 98% | 100% | 94.1% | 101% | 108% | 94.5% | 103% | 101%
4 | Cn1cc(CC2CC(=O)N(c3ccccc3)C2=O)sc1=NC(=O)c1ccccc1 (centres undefined) | 101% | 103% | 82% | 100% | 102% | 95.5% | 101% | 93.3% | 102% | 98.1% | 106% | 95.1% | 103% | 83.5% | 102% | 101% | 94.7% | 108% | 106%
5 | c1ccc2c(-c3c[nH]c4ccccc34)c3c(cc2c1)[nH]c1ccccc13 | 47% | 72.5% | 38.4% | 90.9% | 70.1% | 69.9% | 67.3% | 68.3% | 60.1% | 75.3% | 50.6% | 77.4% | 80.8% | 58.3% | 94.1% | 62.1% | 63% | 43.9% | 38.2%
6 | CCN(CC)c1ccc(/C=N/NC(=O)CSc2nc3ccccc3c(=O)n2CCc2ccc(S(N)(=O)=O)cc2)c(O)c1 | 25.9% | 42.4% | 59.2% | 53.9% | 31.7% | 45% | 29.4% | 15.5% | 11.5% | 47.9% | 38.5% | 33.8% | 28.2% | 28.2% | 31.3% | 28.7% | 36% | 7.41% (active) | 7.09% (active)
7 | CC(C)(C)CC(C)(C)n1nnnc1C(NC12CC3CC(CC(C3)C1)C2)c1ccccc1 (centres undefined) | 84.5% | 79.9% | 80.5% | 90.5% | 89.4% | 77.6% | 88.9% | 69.2% | 87.6% | 99.6% | 95.8% | 84.9% | 88.8% | 81.6% | 94.9% | 95.8% | 83.1% | 83.5% | 90%
8 | Cc1cnc(C(=O)Nc2nc3ccc(S(=O)(=O)Nc4ccc(C5(C(F)(F)F)CC5)cc4)cc3[nH]2)cn1 | 20.6% | 9.04% (active) | -7.96% (active) | 30.1% | 21.8% | 18% | -3.91% (active) | 35.3% | 35.1% | 54.1% | 37.9% | 59.1% | 34.5% | 38.7% | 32.1% | 48.2% | 22.6% | 11.1% | 20%
9 | O=C(Nc1cccc(C2=NCCN2)c1)c1ccc(-c2ccc(C(=O)Nc3cccc(C4=NCCN4)c3)cc2)cc1 | 82.6% | 84.5% | 82% | 87% | 86.3% | 97.7% | 36.9% | 68.1% | 97.9% | 46.3% | 105% | 95.8% | 61.7% | 99.1% | 138% | 98.4% | 107% | 89.1% | 80.9%
10 | O=c1ccc(-c2nc(N3CCOCC3)c3ccccc3n2)c[nH]1 | 99.1% | 101% | 81.1% | 98.7% | 99.1% | 93.5% | 88.3% | 55.5% | 98.3% | 97.6% | 108% | 59.2% | 94.6% | 83.1% | 87.3% | 93.1% | 95.9% | 108% | 110%
11 | COc1cccc2c1c1nc3cc(C)c(C)cc3nc1n2CCN(C)C | 13.1% | 11% | 34% | 25.4% | 25.9% | 18.3% | 10.7% | 14.6% | 1.15% (active) | 36% | 11% | 25.7% | 16.9% | 6.86% (active) | 52.1% | -12.3% (active) | 9.75% (active) | 27.6% | 10.5%
12 | ClC1=C(Br)C(Br)(Br)C(=C(Br)Br)C1(Br)Br | 79.2% | 82.5% | 96.6% | 93.9% | 94.5% | 82.8% | 92.6% | 81.2% | 77.9% | 102% | 110% | 111% | 95.5% | 71.7% | 80.4% | 78.6% | 61.3% | 25.1% | 74.5%
13 | O=C(CCN1CCCC1)Nc1ccc2c(Nc3ccc(Br)cc3)c3ccccc3nc2c1 | -73.9% (active) | 1.67% (active) | 37.3% | -0.557% (active) | -51% (active) | 4.09% (active) | 31.7% | 77.8% | -92.4% (active) | -28.6% (active) | 97.1% | 59.5% | 30% | -96.8% (active) | -36.1% (active) | 29.4% | 15.3% | -15.6% (active) | -33.8% (active)
14 | COc1cc2c(=O)n(CCN)c3c4cc5c(cc4ccc3c2cc1OC)OCO5 | -75.5% (active) | -89.8% (active) | 43.7% | -67.1% (active) | -74.4% (active) | -60.1% (active) | -78.8% (active) | -12.5% (active) | -76.7% (active) | -71.2% (active) | 47.2% | 52.7% | -69.3% (active) | -84.8% (active) | 42.7% | -10.5% (active) | 18.6% | -19% (active) | -26% (active)
15 | CN1CCN(C(=O)[C@]23CCC(C)(C)C[C@H]2C2=CC[C@@H]4[C@@]5(C)C/C(=C/c6cccnc6)C(=O)C(C)(C)[C@@H]5CC[C@@]4(C)[C@]2(C)CC3)CC1 | 41.4% | 33.1% | 82.1% | 65.4% | 44.7% | 19.1% | 49.8% | 52.8% | 68.5% | 77.9% | 81.5% | 78.8% | 57.8% | 38.6% | 89.5% | 66% | 66.6% | 33.3% | 20.5%
16 | Cc1cc2nc3c4cccc(O)c4n(CCN(C)C)c3nc2cc1C | 21.6% | 31.1% | 25.8% | 38.4% | 35.5% | 35.6% | 39.3% | 49.5% | 8.06% (active) | 75.6% | 54.2% | 42.2% | 29.6% | 6.09% (active) | 72.8% | 8.22% (active) | 13.2% | 27% | 6.01% (active)
